# Most compounds without a hit are left out; they make up all but 0.86% or so of the library.
# AmpC inh no detg: blocks E. coli AmpC beta-lactamase in detergent-free assay; P00811; AmpC nitrocefin hydrolysis, absorbance 480 nm, 0.0001% Triton; Potency, µM (doses to about 57.1 µM), for inactives: top-dose activity change, negative = inhibition, most hits filed as inhibitors; actives 0.52% (n = 330,000);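 also: potency is read from the fitted curve at half-maximal effect; plate controls were no compound for no effect and no enzyme for full effect; nearly all actives have a fitted effect of over 20% in size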
# Target sequence (P00811 whole entry, looked up): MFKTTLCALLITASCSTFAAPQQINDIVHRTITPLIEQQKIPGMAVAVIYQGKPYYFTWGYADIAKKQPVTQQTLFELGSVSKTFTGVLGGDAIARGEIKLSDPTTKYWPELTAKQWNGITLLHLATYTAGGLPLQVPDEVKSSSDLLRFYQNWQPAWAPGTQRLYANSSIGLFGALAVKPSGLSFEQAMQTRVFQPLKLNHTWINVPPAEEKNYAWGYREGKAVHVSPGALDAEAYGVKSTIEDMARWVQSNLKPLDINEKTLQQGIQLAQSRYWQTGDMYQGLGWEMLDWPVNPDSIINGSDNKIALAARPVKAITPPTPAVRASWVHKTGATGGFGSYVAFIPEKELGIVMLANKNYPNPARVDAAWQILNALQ
#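 AmpC (5.3 nM in the dispensed reagent) in 20 mM phosphate pH 7.0 with 0.01% (detergent screen) or 0.0001% Triton X-100 was preincubated with compounds for 15 min at room temperature. Nitrocefin was then added from an 800 uM solution, and hydrolysis was followed at 480 nm.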
# AMA1 RON2 block: disrupts binding of P. falciparum AMA1 to RON2 | AlphaScreen AMA1-biotinylated RON2 peptide binding | actives 0.2% (n = 360,000) | Potency, µM (doses to about 58.2 µM), inactives show top-dose activity change, negative = inhibition, hits mostly inhibitors;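 also: potency is read from the fitted curve at half-maximal effect; 0% = vehicle wells and -100% = peptide control; nearly all actives have a fitted effect of over 45% in size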
#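 AMA1 (3D7) with his tag at 25 nM final met compounds first, then biotinylated RON2 peptide at 25 nM; detection used donor plus acceptor beads, 10 µg/mL apiece, read by AlphaScreen after 30 min at room temperature.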
# AmpC detergent: inhibitors of E. coli AmpC beta-lactamase with detergent. P00811. AmpC hydrolysis of nitrocefin, absorbance 480 nm, 0.01% Triton. Potency, µM (doses to about 114 µM), without a hit: top-dose activity change, negative = inhibition, actives largely listed as inhibitors. actives 0.041% (n = 370,000). AID 485294;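 also: potency is read from the fitted curve at half-maximal effect; 0% = no-compound wells and -100% = no-enzyme wells; nearly all actives have a fitted effect of over 25% in size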
#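 AmpC (5.3 nM in the dispensed reagent) in 20 mM phosphate pH 7.0 with 0.01% (detergent screen) or 0.0001% Triton X-100 was preincubated with compounds for 15 min at room temperature. Nitrocefin was then added from an 800 uM solution, and hydrolysis was followed at 480 nm.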
# NS1 function inh: blocks influenza NS1 protein function. Potency, µM (titrated, usually from 46.1 µM), for inactives: top-dose activity, positive = more growth. AID 2326. actives 0.4% (n = 270,000); calls by dose curve; also: potency is read from the fitted curve at half-maximal effect; actives are rising curves; nearly all actives have a fitted effect of over 50% in size
#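 Compounds were scored for reversing the slow growth caused by influenza A NS1 in S. cerevisiae, measured by optical density at 600 nm. Assay medium contained 2% galactose at pH 6.0; NS1-free yeast of the same strain were the positive control.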
# NS1 inh valid: influenza NS1 function inhibition validation | shares compounds with NS1 function inh | influenza NS1 function cell assay, 15-point titration | activity change, negative = inhibition, % at 32.9 µM | 1,400 tested, under 10 active; calls by dose curve; also: 0% is about no effect
# Flu PR8 replic: influenza NS1 inhibitors: inhibition of influenza A/PR/8/34 replication; shares compounds with NS1 function inh; MDCK infected influenza A/PR/8/34, virus titer TCID50; stronger effect = lower value; virus titer (log TCID50), log10 TCID50 at 5 µM; actives 30% (n = 95); call rule not given here
# Numbers without * were called inactive; ? = inconclusive; . = not tested or not shown; [ ] = remark or other dose. Unless noted, calls follow the shape of the dose curve; as a rule, active = well fitted curve in the direction sought with a large enough effect; inconclusive = small, poorly fitted or top-dose-only effect, or another doubt; inactive = no such curve, though single readings can be large; an effect the other way counts as inactive or inconclusive.
SMILES,AmpC inh no detg,AMA1 RON2 block,AmpC detergent,NS1 function inh,NS1 inh valid,others
O=C(O)c1ccc(-n2cc(-c3cc4ccccc4oc3=O)[nH]c2=S)cc1,-9.5%,-3.7%,1.8%,-1.9%,.,
O=C(Nc1ccc(O)c(C(=O)O)c1)c1ccc2c(c1)C(=O)N(CC1CCCO1)C2=O (stereo not given),-19.8%,1.9%,3.4%,4.5%,.,
COc1ccc(O[C@H]2C=C[C@@H](c3ccccc3)O[C@@H]2CO/N=C(\C)CCC(=O)OC[C@H]2O[C@H](c3ccccc3)C=C[C@@H]2Oc2ccc(OC)cc2)cc1,-43.0%,.,?,-11.7%,.,
Oc1cccc(/C=N/N(Cc2ccccc2)c2ccccc2)c1,-35.2%,?,-4.9%,.,.,
COC(=O)c1ccccc1NC(=S)N(Cc1ccc2c(c1)OCO2)Cc1cc2cc(C)ccc2[nH]c1=O,-29.4%,-7.4%,-11.2%,11.2µM*,?,
COc1ccc(C(C)=O)cc1CSc1nnc(-c2ccc(Cl)cc2)n1-c1ccccc1,48.9%,-17.2%,-2.8%,1µM*,?,
CCn1nc(C(=O)OCc2cccc(S(=O)(=O)N(C)C)c2)c2ccccc2c1=O,-9.5%,-3.1%,-2.9%,?,?,
Cc1ccccc1OCC(=O)Nc1ccccc1OCc1cc(=O)n2ccccc2n1,.,.,11.3%,.,.,
O=C(Nc1nc2ccc(S(=O)(=O)N3CCCCC3)cc2s1)c1ccncc1,64.2%,32.0%,-7.5%,10µM*,-28.3,
CCCCN1CC(COCc2ccccc2)Oc2ccccc2S1(=O)=O (stereo not given),-32.1%,24.1%,.,.,.,
Cc1oc2ncn(CC(C)C)c(=O)c2c1C(=O)N1CCN(c2cccc(C(F)(F)F)c2)CC1,.,.,17.3%,.,.,
O=C(COc1ccccc1O)N1CCN(C(=O)c2ccco2)CC1,-15.4%,5.3%,?,-7.2%,.,
CCn1c(CNC(=O)C2CCCCC2)cc2ccccc21,-7.4%,2.0%,-2.7%,?,-6.7,
CCOc1ccc2[nH]c(=O)c(CN(Cc3ccc(F)cc3)C(=O)c3ccco3)cc2c1,-11.9%,-5.5%,-15.5%,11.2µM*,-11.3,
Cc1ccc(-n2ncc(C(=O)N3CCN(Cc4ccccc4)CC3)c2C2CCN(C(=O)OC(C)(C)C)CC2)c(C)c1,.,.,16.6%,.,.,
Cc1cccc(NS(=O)(=O)c2cccc(C(=O)Nc3cccc(C(=O)O)c3)c2)c1,-23.9%,-5.0%,-6.2%,2.24µM*,31.4,
Cc1ccc(NC(=O)C2=CC(c3cccs3)=NS(=O)(=O)N2C)cc1,-34.2%,-5.3%,-10.5%,19.9%,.,
Cc1cc2c(c(=O)o1)C1O[C@](c3ccsc3)(Cc3cc(C#N)ccc31)O2,-49.9%[11.4 µM],.,?,?,.,
Cc1nc(C)c(CCNS(=O)(=O)c2ccc(C)c(C)c2)s1,.,.,3.7%,.,.,
O=C(Cc1ncc(C(F)(F)F)cc1Cl)NC1CC1,-11.8%,-5.6%,?,.,.,
COc1ccccc1NS(=O)(=O)c1cc(NC(=O)c2ccccc2C)ccc1N1CCOCC1,.,-11.6%[11.6 µM],.,.,.,
O=[N+]([O-])c1ccccc1/C=C\C=N\N1CCN(c2ccccc2)CC1,-11.6%,?,6.8%,.,.,
CCOc1cc(/C=C2\C(=O)NC(=O)N(CCc3ccc(F)cc3)C2=O)ccc1O,-40.9%,-6.1%,0.5%,0.355µM*,29.8,
Cc1cccc(OCc2nnc(SCC(=O)N3c4ccccc4CCc4ccccc43)o2)c1,-4.8%,-1.1%,-10.6%,12.6µM*,-20.4,Flu PR8 replic=8.5
Cc1ccc(NC(=O)CN2C(=O)S/C(=C\c3cc(C)n(-c4cccc(C(=O)O)c4)c3C)C2=O)cc1,-30.0%,-1.0%,-8.9%,11.2µM*,7.4,
SMILES,AmpC inh no detg,AMA1 RON2 block,AmpC detergent,NS1 function inh,NS1 inh valid,others
COc1ccc(OC)c(/C=N/NC(=O)Cc2nc3ccccc3[nH]2)c1,-27.2%,-2.7%,-8.8%,2µM*,10.3,
CCOc1ccc(N2C(=O)CC(Sc3nc(C)cc(C)c3C#N)C2=O)cc1 (stereo not given),10.9%,0.1%,-1.5%,12.6µM*,15.9,
CC(CC1C(C#N)=C(N)OC2=C1C(=O)CCC2)c1ccccc1 (stereo not given),-29.5%,7.0%,2.0%,-8.3%,.,
C/C=C/COC(=O)c1[nH]c2c(c1C)C(=O)CC(c1ccc(N(C)C)cc1)C2 (stereo not given),-6.0%,-16.4%,?,12.6µM*,?,
Cc1cccc(NC(=O)C2CCN(c3nc(C)cc(C)n3)CC2)c1,67.3%,-10.6%,-15.1%,-2.1%,.,
O=C(COc1ccc(Cl)cc1Cl)N1CCN(C(=O)c2ccco2)CC1,24.5%,-12.1%,-3.8%,?,-4.3,
Cc1cc(C)c(Cn2c3ccccc3c3cnn(CC(=O)NCCCc4ccccc4)c(=O)c32)c(C)c1,.,.,10.6%,.,.,
O=C(COC(=O)CCc1ccccc1)NC1CCS(=O)(=O)C1 (stereo not given),3.3%,2.3%,-14.3%,.,.,
Cc1ccc(-n2nnnc2SCC(=O)c2cc(C)n(-c3cc(C)on3)c2C)c(C)c1,-1.3%,-5.8%,-12.8%,?,-15.2,
CC(C)c1ccc(S(=O)(=O)/N=C2\C=C(NS(=O)(=O)c3ccccc3)C(=O)c3ccccc32)cc1,-50.5%,?,-4.2%,5.8%,.,
Cc1ccc(C)c(OCC(=O)Nc2ccc(S(=O)(=O)Nc3onc(C)c3C)cc2)c1C,.,.,5.4%,.,.,
COc1ccccc1-n1cc(-c2ccccc2)c2c(=S)nc[nH]c21,13.1%,-4.8%,-2.4%,14.1µM*,-20.7,
O=C(NNc1nc2cc3c(cc2s1)OCCO3)c1ccc(F)cc1,-34.0%,82.1%,-8.4%,.,.,
CN(Cc1ccccc1)C(=O)[C@@H]1CCCN1C(=O)[C@@H]1CCCN1C(=O)OC(C)(C)C,.,3.5%,.,.,.,
Nc1ccc(S(=O)(=O)NNC(=O)C(=O)NNc2ccccn2)cc1,-3.7%,45.5%,-1.1%,-11.6%,.,
Cc1cc(C)c2nc(SCC(=O)NC(=O)c3cccn3C)cc(C)c2c1,-43.6%,-2.5%,-3.0%,-10.8%,.,
COCc1cc(CN2CCCC2)c(O)c2ncccc12,64.3%,9.47µM*,-4.5%,0.708µM*,?,
NC(=O)[C@H](Cc1cc2ccccc2s1)NC(=O)[C@@H]1CC2(CC(c3cccc(NC(=O)[C@@H]4CCC(=O)N4)c3)=NO2)CN1C(=O)/C=C/Sc1ccccc1 (stereo not given in full),201.9%,-3.1%,-1.3%,17.8µM*,33.3,
COc1ccc(NC(C)=O)cc1S(=O)(=O)Nc1ccccc1C(=O)NCCc1ccccc1,-11.4%,15.5%,-5.1%,-1.2%,.,
N#CCCN(C(=S)Nc1ccc(S(=O)(=O)N2CCOCC2)cc1)c1ccccc1F,-16.8%,-26.0%,-12.3%,.,.,
C=C(C)CSc1nc2sc3c(c2c(=O)n1-c1ccccc1)CC(C(C)C)OC3 (stereo not given),.,.,3.4%,.,.,
CC(C)C(NC(=O)c1ccccc1NC(=O)c1ccccc1)C(=O)NCCCn1ccnc1 (stereo not given),1.0%,11.8%,-0.7%,-3.8%,.,
